Shown are actives, neighbours in structure and some others; about 3.8% of the full set was active somewhere.
aDG glyco up = activators of alpha-DG glycosylation, primary screen, uHTS, Pro5-aDG cells, AlphaScreen; actives 0.22% (n = 360,000); activation, % at 10 µM; alpha-DG glycosylation AlphaScreen (IIH6); 0% Pro5, 100% B10-LARGE cell signal;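 active = activation of at least 8% versus controls, or a plate z-score of at least 8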;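 also: Pro5 are CHO cells carrying HIG-tagged alpha-DG that lacks glycosylation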
CR mimetic SO = reduction of superoxide in aged yeast, primary screen, HTS | actives 0.18% (n = 330,000) | S. cerevisiae aged cells, superoxide DHE fluorescence; active compounds read low | superoxide response (% of plate mean), % at 10 µM | AID 2690, 2010;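 active = superoxide response under a set limit, about three screen SD below normal, cut at about 65% in these data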;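 also: yeast aged for seven days with compound at 30 °C before DHE staining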
H9c2 protect = cardioprotection against H2O2-induced cell death, primary screen, uHTS, H9c2 cells, ATPLite luminescence | actives 0.63% (n = 360,000) | protection from H2O2 cell death, % at 20 µM | H9c2 cardiomyocytes, H2O2 injury protection, 2 h | AID 588492, 2011;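 active = compounds giving at least 50% protection of heart cells from peroxide-induced death in the single-dose screen, raw or plate-pattern-corrected value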
MPTP block = mitochondrial permeability transition pore inhibitors, primary screen, biochemical, isolated mouse mitochondria, absorbance; Ca2+ swelling absorbance, 30 min; inhibition, % at 10 µM; actives 1.4% (n = 360,000); AID 602449, 2012;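 active = inhibition of 50% or more, scaled per plate between neutral and stimulator controls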
Mot1-301 SUMO = yeast Mot1-301 growth rescue at high temperature, primary screen, SUMOylation pathway inhibitor project, S. cerevisiae, ATP luminescence, 38.5C; actives 1% (n = 320,000); S. cerevisiae Mot1-301 growth rescue; percent above DMSO median, 100 means doubled; growth rescue, % at 18.8 µM; AID 2716, 2010;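 active = every valid replicate shows activation above 250% relative to neutral control wells; inactive = the rest, any valid replicate at or below 250%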
FAS TE block = FAS thioesterase domain inhibitors, primary screen, biochemical, fluorescence intensity, uHTS; AID 602261, 2012; Fatty acid synthase (Homo sapiens), P49327; actives 0.67% (n = 360,000); inhibition, % at 15 µM; recombinant FAS-TE, OMFH fluorogenic substrate, fluorescence endpoint;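 active = compounds whose normalised, plate-corrected inhibition of enzyme fluorescence in the single-dose primary screen is 50% or more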
Yeast Mot1 SUMO = growth restoration of Mot1-301 yeast on galactose, dose response, SUMO pathway inhibitor project, whole organism, S. cerevisiae, ATP luminescence, cherry-picked samples; shares compounds with Mot1-301 SUMO; S. cerevisiae Mot1-301 galactose growth, 24 h; -100 = growth of slx-deleted rescue strain; growth activity, percent, % at 42 µM; 2,300 tested, under 10 active;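 active = Signal drops as the depositor expects, and the fitted half-maximal dose is no more than ten times the top valid tested dose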;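 also: more negative values mean stronger growth rescue toward the control strain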
Numbers stand for hits; n = inactive; x = no result shown; + = active, no number.

SMILES | aDG glyco up | CR mimetic SO | H9c2 protect | MPTP block | Mot1-301 SUMO | FAS TE block | Yeast Mot1 SUMO
CN(CC(=O)Nc1ccccc1Sc1ccccc1)Cc1nc2ccccc2c(=O)[nH]1 | n | n | n | n | 704 | n | n
CC1=C(C(=O)N2CCOCC2)CC(CC(=O)NC2CC2)C(=O)N1Cc1ccccc1 (stereo not given) | n | x | n | n | x | n | x
CCCCCC(=O)Nc1nnn(CCC)n1 | n | n | n | n | + | n | n
CCNc1ccccc(C(=O)/C=C/c2ccc3c(c2)OCO3)c1=O | n | n | n | n | 439 | n | n
CCCC(O)(c1ccc(Br)cc1)C(CN1CCOCC1)c1ccc(Cl)cc1 (stereo not given) | n | n | n | n | 555 | n | n
Cc1c(-c2nc(-c3ccc(C(C)(C)C)cc3)no2)n(C)oc1=O | n | n | n | n | n | n | x
O=C(O)C(Cc1cccs1)c1cccs1 (stereo not given) | n | x | n | n | x | n | x
O=c1[nH]c2cc3ccccc3cc2nc1-c1nnnn1C1CCCC1 | n | x | x | n | x | n | x
COc1cccc(C(=O)N/N=c2/oc3ccccc3cc2C(N)=O)c1 | n | n | n | n | n | n | x
O=C(c1ccc(-c2cc(O)c3ncccc3c2)cc1)N1CCNCC1 | n | n | n | n | n | n | x
CCCOc1ccc([N+](=O)[O-])c(N)c1 | n | n | n | n | 788 | n | n
C[C@H](NC(=O)c1ccco1)C(=O)Nc1ccc(C#N)cc1 | n | n | n | n | n | n | x
O=C(CNC(=O)c1ccco1)OCC(=O)c1cccc2ccccc12 | n | n | n | n | 434 | n | n
Cc1nc2nc[nH]n2c(=O)c1NS(=O)(=O)c1ccc([N+](=O)[O-])cc1 | n | n | n | n | 486.9 | n | n
N=c1n(CC(=O)c2ccc([N+](=O)[O-])cc2)c2ccccc2n1Cc1ccccc1 | n | n | n | n | n | n | x
COc1ccc2cc3c(N)nn(C(=O)c4ccccc4Cl)c3nc2c1 | n | n | n | n | 501 | n | n
Cc1cccc(OCc2nnc(SCC(=O)O)n2-c2ccccc2)c1 | n | n | n | n | + | n | n
CCOC(=O)c1ccc(NC(=O)NCc2ccncc2)cc1 | n | n | n | n | 507 | n | n
Cc1cc(NC(=O)COC(=O)Cn2c(C)csc2=O)ccc1Br | n | n | n | n | n | n | x
O=C(Cn1cnc2ccccc2c1=O)c1ccc(OC(F)F)cc1 | n | n | n | n | 513 | n | n
COc1ccc(Cn2nnnc2C(c2ccc3ncccc3c2)N2CCN(C3CCCCC3)CC2)cc1 (stereo not given) | n | n | n | n | n | n | x
CC(=O)C1=C(O)C(=O)N(c2ccc(O)cc2)C1c1cccc(F)c1 (stereo not given) | n | n | n | n | n | n | x
O=C(c1ccccc1F)N1CCCc2ccccc21 | n | n | n | n | 495 | n | n
Cc1nc(-c2cccc(S(=O)(=O)N3CCOCC3)c2)cs1 | n | n | n | n | 730.1 | n | n
CCCN1C(=O)c2ccccc2NC1c1ccc(C)cc1 (stereo not given) | n | n | n | n | 458 | n | n
SMILES | aDG glyco up | CR mimetic SO | H9c2 protect | MPTP block | Mot1-301 SUMO | FAS TE block | Yeast Mot1 SUMO
COc1cc(C2N=C(c3ccccc3)NO2)cc(Br)c1O (stereo not given) | n | n | n | n | n | n | x
CN(Cc1ccccc1)S(=O)(=O)c1nnc(NC(=O)c2ccc(F)cc2)s1 | n | n | n | n | n | n | x
CC(C(=O)N1CCN(C(=O)c2ccco2)CC1)n1sc2ccccc2c1=O (stereo not given) | n | n | n | n | 379.9 | n | n
CC(=O)N1CCN(CC(O)COc2ccc(OCc3ccccc3)cc2)CC1 (stereo not given) | n | n | n | n | 402 | n | n
COc1ccc(OC)c(CC(=O)Nc2ccc3c(c2)c(=O)n(C)n3Cc2cccc(C(F)(F)F)c2)c1 | n | x | n | n | x | n | x
Cc1ccc(C2NC(=O)NC(O)(C(F)(F)F)C2C(=O)c2ccccc2)o1 (stereo not given) | n | n | n | n | n | n | x
O=C(Cc1cccc(NC(=O)C2CCCN(C(=O)c3ccccc3)C2)c1)Nc1cccc(C(=O)N2CCCCC2)c1 (stereo not given) | n | x | n | n | x | n | x
C[C@@H]1CN([C@H](C)CO)C(=O)c2cc(NS(=O)(=O)c3ccc(F)cc3)ccc2O[C@@H]1CN(C)Cc1ccc(Cl)c(Cl)c1 | n | n | n | n | x | n | x
CCOC(=O)c1[nH]c2ccc(Br)cc2c1NC(=O)CCN1CCOCC1 | n | n | n | n | 413.1 | n | n
O=c1[nH][nH]c(C(F)(F)F)c1C=NCc1cccs1 | n | n | n | n | + | n | n
CC(=O)NC(=S)Nc1ccccc1F | n | n | n | n | n | n | x
O=C(NNS(=O)(=O)c1ccccc1)c1cccc(F)c1 | n | n | n | n | n | n | x
Cc1ccc(/C=C2\SC(=S)N(c3cccnc3)C2=O)o1 | n | n | n | n | n | n | x
O=C(/C=C/c1ccccc1)N/C(=C/c1ccccc1)C(=O)Nc1cccc(C(=O)O)c1 | n | n | n | n | n | n | x
CCCCC(=O)NCCc1ccc(S(N)(=O)=O)cc1 | n | n | n | n | + | n | n
O=S(=O)(Nc1ccc2c(c1)CCC2)c1cccs1 | n | n | n | n | n | n | x
CCC(=O)Nc1ccc(S(=O)(=O)NCc2ccco2)cc1 | n | n | n | n | 659 | n | n
Cn1cnnc1-c1cccc(NS(=O)(=O)c2ccc(N3CCCC3=O)cc2)c1 | n | n | n | n | + | n | n
CC(=O)c1cccc(NC(=O)CNC(=O)c2sc3ccccc3c2Cl)c1 | n | n | n | n | 664 | n | n
Cc1ccc(N2C(=O)/C(=C/c3cccnc3)SC2=S)cc1 | n | n | n | n | n | n | x
CCCC(=O)Oc1c(S(=O)(=O)c2ccc(C)cc2)c(C)nn1C(C)(C)C | n | n | n | n | 635.5 | n | n
COC(=O)CNC(=O)CSc1ccccn1 | n | n | n | n | + | n | n
COc1ccc(-c2noc(CCC(=O)NCc3cccnc3)n2)cc1 | n | n | n | n | n | n | x
COc1ccccc1OCCNc1ccc(S(=O)(=O)N2CCCC2)cn1 | n | x | n | n | x | n | x

Screens deposited in PubChem by several laboratories.
